These are literature values, as cited in PubChem BioAssay AID977610.

Usually Ki stands for a measure of affinity in units of concentration, obtained from inhibition or displacement.

The series is described as follows: PubChem AID 977610. Particulars: PDB protein-ligand complexes, literature Ki.

Each structure is given as a SMILES string. Among all 3,600 compounds or so, about 3,600 (100%) were called active. No cut-off is given here; in the data, nearly all actives have Ki up to about 18000 µM. So high a share suggests a set chosen from earlier hits. This is one part of the list. Square brackets hold non-standard residues; d marks the D form. Peptide text beside a SMILES is read from it. Orn(CH(NH2)2) = NC(N)NCCC[C@H](N)C(=O)O

Regarding `COc1ccc([C@@H]2N[C@@H](C)[C@@H](O)[C@H]2O)cc1`, the Ki (protein: alpha-L-fucosidase, PDB entry 4jft) is 3.5 µM (active). With `COc1ccc([C@H]2[C@H](O)[C@H](O)[C@H](C)N2C)cc1`, the Ki (protein: alpha-L-fucosidase, PDB entry 4jfs) was 5.4 µM (active). Consider `NC(N=O)NCC[C@H](N)C(=O)O` (stereo partly drawn), for which the Ki (protein: Arginase, PDB entry 4iu1) was 50 µM (active). As to `CNC(=O)CC[C@H](C[C@H](N)C(=O)O)C(=O)O`, the Ki (protein: Glutamate receptor ionotropic, kainate 3 GluK3 LBD, PDB entry 4nwd) is 3.96 µM (active). For the compound `COC(=O)CC[C@H](C[C@H](N)C(=O)O)C(=O)O`, the Ki (protein: Glutamate receptor ionotropic, kainate 3 GluK3 LBD, PDB entry 4nwc) was 1.74 µM (active). Consider `CCCCCCCCCCCCCCCCCCCC(=O)NCCO`, for which the Ki (protein: FATTY ACID-BINDING PROTEIN, EPIDERMAL, PDB entry 4azp) is 1.26 µM (active). For `CCC(CC)[C@H](NC(C)=O)[C@@H]1[C@H](O)[C@@H](C(=O)O)C[C@H]1NC(N)N`, the Ki (protein: Human Sialidase Neu2, PDB entry 2f10) is 330 µM (active). Turning to `OCc1ccc2c(c1)OCCO2`, the Ki (protein: PDE10A2, PDB entry 4lm2) is 940 µM (active).

Turning to `CC(=O)c1ccc2c(c1)OCCO2`, for the setting “protein: PDE10A2, PDB entry 4lm3”, the Ki is 1200 µM (active). In the case of `CCCCCCCC/C=C\CCCCCCC[C@H](O)c1nnc(-c2ccccn2)o1`, the Ki (protein: Humanized Variant of Fatty Acid Amide Hydrolase (L192F, F194Y, A377T, S435N, I491V, V495M), PDB entry 3k84) is 0.003 µM (active). `Cc1ccnc(N)c1[N+](=O)[O-]`: the Ki (protein: PDE10A2, PDB entry 4mrz) was 300 µM (active).

In the case of `O=C(O)C(O)C(=O)O`, the Ki (protein: Mandelate racemase, PDB entry 4m6u) was 1800 µM (active). For `Nc1c(CC(=O)O)cccc1C(=O)c1ccc(Br)cc1`, the Ki (protein: E. coli sliding clamp, DNA polymerase III subunit beta, PDB entry 4mjq) is 193 µM (active). In the case of `CC(C)[C@H](NC(=O)[C@H](C)NC(=O)[C@H](Cc1ccccc1)NC(=O)[C@H](CO)NC(=O)[C@H](CCCNC(N)N)NC(=O)[C@@H]1CCCN1)C(=O)O` (H-P[Orn(CH(NH2)2)]SFAV-OH), the Ki (protein: LSD1-CoREST complex, PDB entry 3zmz) is 18 µM (active). As to `CC(C)C[C@H](NC(=O)[C@H](Cc1ccccc1)NC(=O)[C@H](CO)NC(=O)[C@H](CCCNC(N)N)NC(=O)[C@@H]1CCCN1)C(=O)N[C@H](C(=O)O)C(C)C` (H-P[Orn(CH(NH2)2)]SFLV-OH), the Ki (protein: LSD1-CoREST complex, PDB entry 3zmt) was 28.4 µM (active). Take `C[C@H](NC(=O)[C@H](C)NC(=O)[C@H](Cc1ccccc1)NC(=O)[C@H](CO)NC(=O)[C@H](CCCNC(N)N)NC(=O)[C@@H]1CCCN1)C(=O)O` (H-P[Orn(CH(NH2)2)]SFAA-OH): the Ki (protein: LSD1-CoREST complex, PDB entry 3zn0) is 10.7 µM (active). In the case of `CC(C)C[C@H](NC(=O)[C@H](CCCNC(N)N)NC(=O)[C@@H]1CCCN1)C(=O)N[C@@H](Cc1ccc(O)cc1)C(=O)N[C@@H](CC(C)C)C(=O)N[C@H](C(=O)O)C(C)C` (H-P[Orn(CH(NH2)2)]LYLV-OH), the Ki (protein: LSD1-CoREST complex, PDB entry 3zn1) was 29.1 µM (active). As to `CCCCCC[C@H]([C@H](C)O)n1cnc2c(N)ncnc21`, the Ki (protein: Bos taurus Adenosine deaminase (ADA), PDB entry 2z7g) is 0.00113 µM (active).

In the case of `COC(=O)N[C@H](C(=O)NN(CCC[C@@]1(O)Cc2ccc(cc2)C/C=C\CNC(=O)[C@H](C(C)C)NC1=O)Cc1ccc(-c2cccnc2)cc1)C(C)(C)C`, the Ki (protein: HIV-1 protease, PDB entry 4cpt) was 0.02 µM (active).

On to `COC(=O)N[C@H](C(=O)NN(CCC[C@@]1(O)Cc2ccc(cc2)C/C=C\CNC(=O)[C@H](C(C)C)NC1=O)Cc1ccc(-c2ccncc2)cc1)C(C)(C)C`, for which, where the note is “protein: HIV-1 protease, PDB entry 4cps”, the Ki is 0.0054 µM (active). On to `COC(=O)N[C@H](C(=O)NN(CCC[C@@]1(O)Cc2ccc(cc2)C/C=C\CNC(=O)[C@H](C(C)C)NC1=O)Cc1ccc([C@H]2C=CCS2)cc1)C(C)(C)C`, for which, under “protein: HIV-1 protease, PDB entry 4cpx”, the Ki was 0.017 µM (active).

Consider `CC(C)c1ccc(C[C@@H](C)C(=O)N[C@@H]2O[C@H](CO)[C@@H](O)[C@H](O)[C@H]2O)cc1`, for which the Ki (protein: Glycogen phosphorylase, muscle form, PDB entry 4mi3) is 75.3 µM (active). Regarding `Cc1ccc(C(=O)NC(=O)N[C@@H]2O[C@H](CO)[C@@H](O)[C@H](O)[C@H]2O)cc1`, where the note is “protein: Oryctolagus cuniculus Glycogen Phosphorylase, PDB entry 2qlm”, the Ki was 2.3 µM (active). For the compound `CC(C)c1ccc(CCC(=O)N[C@@H]2O[C@H](CO)[C@@H](O)[C@H](O)[C@H]2O)cc1`, the Ki (protein: Glycogen phosphorylase, muscle form, PDB entry 4mic) was 4.98 µM (active). As for `O=C(CCc1ccc(-c2ccccc2)cc1)N[C@@H]1O[C@H](CO)[C@@H](O)[C@H](O)[C@H]1O`, the Ki (protein: Glycogen phosphorylase, muscle form, PDB entry 4mhs) was 5.14 µM (active).

`CC[B]O`: where the note is “protein: pure Acyl-homoserine lactone acylase PvdQ, PDB entry 4wks”, the Ki is 2000 µM (active).

As to `Cc1nn(C)cc1-c1ccn[nH]1`, the Ki (protein: Catechol O-methyltransferase COMT, PDB entry 4p58) was 25 µM (active). As for `CC(C)S[C@@H]1O[C@H](CO)[C@H](O)[C@H](O)[C@H]1O`, the Ki (protein: Putative lipoprotein BT2192, PDB entry 4oue) is 500 µM (active). In the case of `NCC1CCC(C(=O)N[C@@H](Cc2ccccc2)c2nc(-c3ccc4c(N)n[nH]c4c3)c(Cl)[nH]2)CC1` (stereo partly drawn), under “protein: Coagulation factor XI FXIa, PDB entry 4ty7”, the inhibition constant Ki is 0.0003 µM (active). As for `NCC1CCC(C(=O)N[C@@H](Cc2ccccc2)c2ncc(-c3ccc(C(N)=O)cc3)[nH]2)CC1` (stereo partly drawn), the Ki (protein: Coagulation factor XI FXIa, PDB entry 4ty6) was 0.03 µM (active). On to `N#CCC(=O)N1CCC[C@@H](n2[nH]nc3cnc4nccc4c32)C1`, for which, where the note is “protein: Tyrosine-protein kinase JAK1, PDB entry 4i5c”, the Ki was 0.0015 µM (active). On to `O=C(O)C(=O)Nc1ccc(C[C@@H](c2nc3ccccc3o2)S(=O)(=O)Nc2ccc(F)cc2)cc1`, for which the Ki (protein: Tyrosine-protein phosphatase non-receptor type 1, PDB entry 4i8n) was 35 µM (active). `O=c1[nH]c(=O)n([C@@H]2O[C@H](CO)[C@@H](O)[C@H](O)[C@H]2O)cc1C(F)(F)F`: where the note is “protein: Glycogen phosphorylase, muscle form, PDB entry 3t3i”, the Ki is 17 µM (active). Take `O=c1[nH]c(=O)n([C@@H]2O[C@H](CO)[C@@H](O)[C@H](O)[C@H]2O)cc1I`: under “protein: Glycogen phosphorylase, muscle form, PDB entry 3t3h”, the Ki was 1.94 µM (active). For the compound `O=c1[nH]c(=O)n([C@@H]2O[C@H](CO)[C@@H](O)[C@H](O)[C@H]2O)cc1Br`, the Ki (protein: Glycogen phosphorylase, muscle form, PDB entry 3t3g) was 3.27 µM (active). On to `O=c1[nH]c(=O)n([C@@H]2O[C@H](CO)[C@@H](O)[C@H](O)[C@H]2O)cc1Cl`, for which the Ki (protein: Glycogen phosphorylase, muscle form, PDB entry 3t3e) is 1.02 µM (active).

As to `OC[C@@H]1[C@@H](O)[C@H](O)[C@@H](O)[C@@H]1NCC1CCCCC1`, where the note is “protein: Raucaffricine Glucosidase, PDB entry 3zj6”, the Ki was 0.22 µM (active). For `COCCCC[C@@H](NOCCN)c1ccc(C(F)(F)F)cc1`, the Ki (protein: Transporter(delta13 mutant), PDB entry 4mm9) is 2.07 µM (active). With `O=[N+]([O-])c1ccccc1S[C@@H]1O[C@H](CO)[C@H](O)[C@H](O)[C@H]1O`, the Ki (protein: Putative lipoprotein BT2192, PDB entry 4ozo) was 147 µM (active). For `COc1cc2c(c(OC)c1)[C@@H]1[C@H]3CCC[C@@H](C(=O)N1CC2)N3C(=O)C(=O)c1cc(OC)c(OC)c(OC)c1`, for the setting “protein: Peptidyl-prolyl cis-trans isomerase FKBP5 (A19T mutation), PDB entry 4jfi”, the Ki was 18.1 µM (active). For `COc1cc(Cc2cnc(N)nc2N)cc(/C=C/C(=O)N2NCc3ccccc3[C@@H]2c2ccccc2)c1OC`, the Ki (protein: Dihydrofolate reductase, PDB entry 4elb) was 0.005 µM (active). Regarding `COc1cc(Cc2cnc(N)nc2N)cc(/C=C/C(=O)N2NCc3ccccc3[C@H]2CC(C)C)c1OC`, the Ki (protein: Dihydrofolate reductase, PDB entry 4elh) was 0.0082 µM (active).

`COc1cc(Cc2cnc(N)nc2N)cc(/C=C/C(=O)N2N=Cc3ccccc3[C@@H]2C(C)C)c1OC`: the Ki (protein: Dihydrofolate reductase, PDB entry 4ele) was 0.0132 µM (active).

As for `COc1cc(Cc2cnc(N)nc2N)cc(/C=C/C(=O)N2NCc3ccccc3[C@@H]2CC(C)C)c1OC`, the Ki (protein: Dihydrofolate reductase, PDB entry 4elg) was 0.0069 µM (active). Turning to `COc1cc(Cc2cnc(N)nc2N)cc(/C=C/C(=O)N2NCc3ccccc3[C@@H]2CCC(F)(F)F)c1OC`, for the setting “protein: Dihydrofolate reductase, PDB entry 4elf”, the Ki is 0.0094 µM (active). Turning to `CCCCCCCCCCCCCB(O)O`, the Ki (protein: Acyl-homoserine lactone acylase PvdQ subunit beta, PDB entry 4m1j) is 0.0002 µM (active). As to `Cc1cc(N)ccc1O`, where the note is “protein: PDE10A2, PDB entry 4llp”, the Ki was 16 µM (active). Take `O=C(O)c1ccccc1C(=O)NCc1c(Cl)cccc1Sc1ccc(Cl)cc1Cl`: under “protein: Dehydrosqualene synthase, PDB entry 3tfp”, the Ki was 0.34 µM (active).
